Most compounds without a hit are left out; they make up all but 5.4% or so of the library.
Six1-Eya2 blk: qHTS Assay for Inhibitors of the Six1/Eya2 Interaction | Homeobox protein SIX1 (Homo sapiens) + Protein phosphatase EYA2 (Homo sapiens), … | AlphaScreen GST-Six1/His-Eya2 binding, biochemical; hits give low values | activity change, % (concentration not given with the values) | 360,000 tested, 0.56% active; in the data active = activity change below about -65%; inconclusive = mostly about -30% to -63%
Target sequence (O00167 whole entry, looked up): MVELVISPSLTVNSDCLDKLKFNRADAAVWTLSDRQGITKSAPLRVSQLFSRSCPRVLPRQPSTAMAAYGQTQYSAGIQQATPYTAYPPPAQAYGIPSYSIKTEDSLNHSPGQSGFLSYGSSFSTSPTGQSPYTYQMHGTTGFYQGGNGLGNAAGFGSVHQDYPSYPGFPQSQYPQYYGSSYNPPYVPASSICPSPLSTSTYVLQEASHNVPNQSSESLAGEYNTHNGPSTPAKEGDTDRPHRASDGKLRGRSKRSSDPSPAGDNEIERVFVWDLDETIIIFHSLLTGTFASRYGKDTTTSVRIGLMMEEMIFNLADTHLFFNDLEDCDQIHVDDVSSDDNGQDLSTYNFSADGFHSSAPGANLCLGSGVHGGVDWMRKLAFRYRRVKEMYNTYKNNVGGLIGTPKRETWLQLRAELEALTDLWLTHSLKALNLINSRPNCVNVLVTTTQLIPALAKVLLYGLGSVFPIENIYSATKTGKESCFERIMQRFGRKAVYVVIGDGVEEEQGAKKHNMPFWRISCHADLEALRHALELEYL
Target sequence (Q15475 whole entry, looked up): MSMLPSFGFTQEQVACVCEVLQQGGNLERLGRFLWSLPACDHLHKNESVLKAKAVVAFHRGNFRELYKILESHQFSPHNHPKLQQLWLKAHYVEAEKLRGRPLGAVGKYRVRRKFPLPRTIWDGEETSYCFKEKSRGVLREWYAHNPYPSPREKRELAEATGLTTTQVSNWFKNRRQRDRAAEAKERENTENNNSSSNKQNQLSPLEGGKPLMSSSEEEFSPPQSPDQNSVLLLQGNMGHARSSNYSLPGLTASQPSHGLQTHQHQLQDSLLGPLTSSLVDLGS
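AlphaScreen with GST-Six1 and His-Eya2 (5X mix: 250 nM and 500 nM), glutathione donor and nickel acceptor beads; buffer 50 mM Tris pH 8.0, 300 mM NaCl, 1 mM TCEP; 1 h at 37 C in the dark.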
p53 reactivator: qHTS assay for re-activators of p53 using a Luc reporter; Potency, µM (top dose mostly 92.2 µM), actives largely listed as activators; H1299 p53-A138V BP100-luciferase reporter, luminescence, 24 h; 320,000 tested, 0.063% active; also: nearly all actives have a fitted effect of over 45% in size
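H1299 (p53-null), stable ts p53-A138V + BP100-Luc; 1000 cells/well, Opti-MEM/10% FBS; cpd 4 pt, 1:5; 24 h, 37 deg C, 5% CO2; detection reagent 10 min RT; luminescence.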
RORgamma inh: qHTS for inhibitors of ROR gamma transcriptional activity; Potency, µM (highest dose often 53.6 µM), actives largely listed as inhibitors; Nuclear receptor ROR-gamma (Mus musculus), P51450; Drosophila S2 Gal4-RORgamma UAS-luciferase reporter, 20 h; 310,000 tested, 5.4% active; also: nearly all actives have a fitted effect of over 60% in size
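Stably transfected Drosophila Schneider cells are the test system, with ROR gamma fused to Gal4 and luciferase under UAS control; luminescence is read after 20 hr of 700 uM copper sulfate induction at ambient temperature.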
VP16 counter: VP16 counterscreen qHTS for inhibitors of ROR gamma transcriptional activity; Potency, µM (top dose mostly 53.6 µM), usual class: inhibitors; AID 2546, 2010; 310,000 tested, 3.5% active; Drosophila S2 Gal4-VP16 UAS-luciferase, luminescence, 20 h;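 also: Gal4-VP16 expression switched on by copper sulfate through the metallothionein promoter; nearly all actives have a fitted effect of over 50% in size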
CtBP-E1A inh: qHTS Assay for Inhibitors of the CtBP/E1A Interaction. CtBP / adenovirus E1A interaction (AlphaScreen). AlphaScreen GST-E1A/His-CtBP binding, 1536-well; hits give low values. activity change, % (test concentration not listed). 340,000 tested, 0.49% active. AID 651724, 2012; in the data active = activity change below about -65%; inconclusive = mostly about -30% to -63%
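Steps: dispense buffer (Tris pH 8.0, NaCl 300 mM, TCEP 1 mM, BSA, Tween 20); add 5X protein mix (GST-E1A, His-CtBP, 125 nM each); pin 23 nL compound; 2 h at 37 °C, dark; add 5X beads (50 ug/mL); 1 h; read.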
Numbers stand for hits; - = inactive; ? = inconclusive; . = no result shown; [ ] = remark or other dose. Unless noted, calls follow the shape of the dose curve; as a rule, active = well fitted curve in the direction sought with a large enough effect; inconclusive = small, poorly fitted or top-dose-only effect, or another doubt; inactive = no such curve, though single readings can be large; an effect the other way counts as inactive or inconclusive.

SMILES	Six1-Eya2 blk	p53 reactivator	RORgamma inh	VP16 counter	CtBP-E1A inh
CCc1ccc(Nc2nc3ccccc3c(=O)s2)cc1	-	-	0.891µM	1.41µM	-
O=C(O)C1Nc2c(cccc2C(F)(F)F)C2C=CCC12 (configuration not stated)	.	-	-	-	.
CC(/C=N/N1CCN(c2ccccc2)CC1)=C\c1ccccc1	-	-	-	-	-
Cc1ccc(N/N=C(\C#N)C(N)=S)cc1C	-	-	2.82µM	?	.
CCOc1ccc(N(CC(=O)Nc2ccc(OC)cc2OC)S(=O)(=O)c2c(C)[nH]c(=O)[nH]c2=O)cc1	-85	-	-	-	-92
CCCCC(=O)NC(=S)Nc1cccc(NC(=O)CC)c1	-	-	?	-	-
CC(C)(C)c1ccc(-c2n[nH]c(=S)n2Cc2ccccc2)cc1	-	-	2.2µM	7.1µM	-
CCOC(=O)[C@@H]1[C@H]2COc3cc(OC)ccc3[C@@H]2N2C(=O)N(c3ccc(Cl)cc3)C(=O)[C@@]12C	-	-	8.91µM	?	-
CCOc1ccc(-n2c(-c3ccco3)n[nH]c2=S)cc1	-	-	2.8µM	?	-
CSc1ccc(Cn2c(C)c(C(=O)NCc3ccc4c(c3)OCO4)sc2=O)cc1	-	.	.	.	-
COc1ccc(Cn2c(/C=C/c3ccccc3)nc3ccccc32)cc1	-	-	7.1µM	?	-
CCc1noc(C)c1C(=O)NNC(=O)COc1ccc(Br)cc1	-	-	-	-	-
O=C(OCC(=O)N1CCCc2ccccc21)c1cc(Br)ccc1O	-	-	.	.	-
Oc1ccc(Cc2ccccc2)c2cccnc12	-75	.	.	.	-92
COc1ccc2c(c1)CCC1[C@@H]2CCC2(C)[C@@H](NCCCCCCN3C(=O)C=CC3=O)CC[C@@H]12 (some centres not stated)	.	.	-	-	.
CC1CCN(S(=O)(=O)c2ccc3c(c2)C(=NO)c2cc(S(=O)(=O)N4CCC(C)CC4)ccc2-3)CC1	-	-	1.78µM	0.794µM	-
Cc1ccc(C(=O)NC(=S)NCC2CCCO2)cc1[N+](=O)[O-] (configuration not stated)	-	-	7.08µM	?	-
CCOC(=O)COc1ccc2ccccc2c1/C=C/[N+](=O)[O-]	-	-	12.6µM	6.31µM	-
O=C(N/N=C/c1ccc[nH]1)c1ccc([N+](=O)[O-])cc1	-	-	3.98µM	5.62µM	-
C=CCC(Nc1ccc(OC)cc1)C(=O)OCC (configuration not stated)	.	.	-	-	.
CCN(CC)S(=O)(=O)c1ccc(C(=O)OCC(=O)Nc2ccc(-c3nc4ccc(C)cc4s3)cc2)cc1	-	?	0.398µM	?	-
CCC(CC)NC(=O)c1oc2ccccc2c1COc1ccccc1	-	-	?	28.2µM	-
O=[N+]([O-])c1cccc(C=Nc2cccc3ccccc23)c1O	-	-	1.58µM	-	-
CC(=O)Nc1ccc(NC(=O)c2ccccc2S(=O)(=O)c2ccc([N+](=O)[O-])cc2)cc1	-	-	-	-	-
COCC1=C2c3ccccc3[C@@H]3CNC(=O)C3(C(=O)OC)C[C@@H]2n2c(=O)n(-c3ccccc3)c(=O)n2C1 (some centres not stated)	.	.	-	-	.
SMILES	Six1-Eya2 blk	p53 reactivator	RORgamma inh	VP16 counter	CtBP-E1A inh
O=C(NNC(=O)c1ccccc1O)c1ccc(Cl)cc1	-	-	8.91µM	?	-
O=C(NC(=S)NNS(=O)(=O)c1ccccc1)c1cccnc1	-	-	?	-	-
CCOC(=O)NN=C1CN(S(=O)(=O)c2ccc(C)cc2)C1	-	-	-	-	-
Cc1cc(C)n(C(N)=NC(=O)c2ccccc2)n1	-	.	.	.	-
O=C(/C=C/c1ccncc1)c1ccc2c(c1)OCCO2	-	-	4µM	5µM	-
Cc1cccc(CSC(Nc2ccc(F)cc2)=C(C#N)C#N)c1	-	-	?	?	-
CCCCCCCCCCCCC[N+](C)(C)Cc1ccccc1	.	.	?	8.91µM	.
CCCCN(Cc1ccccc1)C(=O)C1CCC(=O)N(CCc2ccccn2)C1 (configuration not stated)	-	-	-	-	-
C/C(=N/Nc1nc(-c2ccccc2)cc(-c2ccccc2)n1)c1ccc(N)cc1	.	32µM	10µM	?	.
CCn1c(CN2CCN(c3cccc(C)c3C)CC2)n[nH]c1=S	-	-	4µM	7.1µM	-
CCOC(=S)SCC(=O)Nc1nc(-c2ccc(Br)cc2)cs1	-	?	5µM	6.3µM	-
COc1ccc(COC(=O)N/N=C2/C[C@@H](O)[C@@H](O)[C@@H]3[C@@H]4C(=O)N(C5CCCCC5)C(=O)[C@H]4CC[C@H]23)cc1	.	.	-[10 µM]	-[10 µM]	.
CC(C)(CCO)NC(=S)NC1CC2C=CC1C2 (configuration not stated)	-	-	?	?	-
CC(C)(C)NC[C@H](O)CSc1nc(-c2ccc(C(N)=O)s2)cs1	.	.	-	-	.
O=C1C2C3C=CC(C4CC34)C2C(=O)N1/N=C/c1ccc(-c2ccc([N+](=O)[O-])cc2)o1 (configuration not stated)	-	-	-	-	-
CC1CCN(Cc2c(C(=O)N/N=C/c3cc(Br)ccc3O)nnn2-c2nonc2N)CC1	-	-	3.5µM	7.1µM	-
C/C(=N\Nc1nc2ccccc2[nH]1)c1ccc2c(c1)OCO2	?	-	3.2µM	11µM	?
CCCCC(=O)Nc1ccccc1C(=O)OCC(=O)c1ccc2c(c1)OCCO2	-	45µM	?	?	-
COc1cc2c(cc1NC(=S)NC(=O)/C=C/c1ccco1)oc1ccccc12	-	-	3.2µM	5µM	-
CCOC(=O)c1sc(Nc2nc3cc4c(cc3s2)OCO4)cc1C	-	?	5.01µM	6.31µM	-
O=S(=O)(Nc1cccc2ccccc12)c1ccccc1	-	-	-	-	-
CSc1nnc(-c2sc3cc(C(F)(F)F)cnc3c2-c2ccccn2)n1C	-	-	-	-	-
CCOc1ccc(N2CC(C(=O)Nc3nnc(C4CCCCC4)s3)CC2=O)cc1 (configuration not stated)	-	-	-	-	-
CC(=NNC(=O)c1ccc(NS(=O)(=O)c2ccc(Br)cc2)cc1)c1cccnc1	-	-	.	.	-
CCN(C(=S)NC(=O)c1ccccc1Br)C1CCCCC1	-	-	1µM	2.82µM	-
SMILES	Six1-Eya2 blk	p53 reactivator	RORgamma inh	VP16 counter	CtBP-E1A inh
S=c1[nH]nc(-c2ccco2)n1/N=C/c1c(Cl)cccc1Cl	-	-	-	-	.
O=C(Nc1cnns1)Oc1ccccc1	-	.	.	.	-
CSCC[C@H](NC(=O)[C@H](CC(C)C)NC(=O)[C@H](Cc1c[nH]c2ccccc12)NC(=O)[C@H](CCC(N)=O)NC(=O)[C@@H](NC(=O)[C@H](Cc1ccccc1)NC(=O)[C@H](CC(=O)O)NC(=O)[C@H](CCC(N)=O)NC(=O)[C@H](C)NC(=O)[C@H](CCCNC(=N)N)NC(=O)[C@H](CCCNC(=N)N)NC(=O)[C@H](CO)NC(=O)[C@H](CC(=O)O)NC(=O)[C@H](CC(C)C)NC(=O)[C@H](Cc1ccc(O)cc1)NC(=O)[C@H](CCCCN)NC(=O)[C@H](CO)NC(=O)[C@H](Cc1ccc(O)cc1)NC(=O)[C@H](CC(=O)O)NC(=O)[C@H](CO)NC(=O)[C@@H](NC(=O)[C@H](Cc1ccccc1)NC(=O)[C@@H](NC(=O)CNC(=O)[C@H](CCC(N)=O)NC(=O)[C@H](CO)NC(=O)[C@@H](N)Cc1cnc[nH]1)[C@@H](C)O)[C@@H](C)O)C(C)C)C(=O)N[C@@H](CC(N)=O)C(=O)N[C@H](C(=O)O)[C@@H](C)O	.	.	-	-	.
COc1ccc(OC)c(C2CC(=O)N3CN(c4ccccc4)CSC3=C2C#N)c1 (configuration not stated)	-	-	11.2µM	-	-
CCCCN(c1ccccc1)S(=O)(=O)c1cccc2cccnc12	-	-	-	14µM	-
COc1ccccc1C1NC(c2ccccc2OC)C(C)C(=O)C1C (configuration not stated)	-	-	-	-	-

High-throughput results deposited in PubChem BioAssay by National Center for Advancing Translational Sciences (NCATS).
